# Compounds with a hit are over-represented: about 4% of the library has one in this group of screens.
# Peg3 prom inh = inhibitors of Peg3 promoter; HeLa PEG-Prom luciferase reporter, luminescence, overnight; inhibition, % at 20 µM; actives 1.7% (n = 360,000); AID 588405;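 active means inhibition of at least 50% at 20 µM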
# KKLEB cytotox = counter-screen for CF NF-kB inhibitors: cytotoxicity; KKLEB CF airway cells viability, ATPlite luminescence, overnight; hits give low values; cells stimulated with P. aeruginosa culture filtrate; activity change (cytotoxicity), % at 5 µM; actives 0.36% (n = 360,000);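 active means corrected activity change at or below -50% at 5 µM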
# CF NFkB block = blocks PAF-induced NF-kB reporter in cystic fibrosis cells | KKLEB NF-kB-GFP reporter, GFP fluorescence overnight | inhibition, % at 5 µM | actives 0.86% (n = 360,000) | AID 588850;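 active means at least 50% inhibition at 5 µM, scaled per plate between neutral and stimulator controls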;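 further: PAF is a Pseudomonas aeruginosa culture filtrate used as stimulus; plate controls were PAF-stimulated DMSO wells for no effect and unstimulated DMSO wells for full effect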
# HIF-2a block = inhibitors of HIF-2a | 786-0 RCC cells HIF-2a reporter, luciferase luminescence, overnight | inhibition, % at 18.8 µM | actives 0.72% (n = 360,000);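 active means inhibition of the luminescence signal of 40% or more relative to plate controls, in a single-dose primary screen at 18.75 µM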
# TROY NFkB inh = blocks TROY-dependent signaling in reporter cells; inhibition, % at 10 µM; Q293 LMP1-TROYcd NF-kB luciferase reporter, 4 h; actives 0.98% (n = 360,000); AID 1347056;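 active means compounds whose plate-normalised and pattern-corrected inhibition of the luciferase reporter signal at the single screening dose is 50% or more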
# TWEAK-Fn14 inh = blocks TWEAK-Fn14 interaction in a reporter cell assay; inhibition, % at 10 µM; actives 2% (n = 360,000); TWEAK-stimulated Fn14 reporter cells, luciferase luminescence, 8 h; in the data active means inhibition above about 50%
# * marks the source's active call; other numbers are inactive results; x = no result shown.
SMILES,Peg3 prom inh,KKLEB cytotox,CF NFkB block,HIF-2a block,TROY NFkB inh,TWEAK-Fn14 inh
CCN(CC)S(=O)(=O)c1ccc(C)c(C)c1,12,-1,1,15,1,18
CCOC(=O)C1(Cc2ccccc2C#N)CCCCC1=O (centres undefined),4,-12,-8,1,5,3
COc1ccc(C[C@H]2CN3C(=NC[C@@H]3Cc3ccc(O)cc3)N2CCNC(=O)c2ccc(C)c(Br)c2)cc1,45,-17,21,-4,-3,-38
Cc1cnn(C(=O)c2cc(-c3ccccn3)nc3ccc(Cl)cc23)c1,4,3,-1,11,0,-4
CCC(C)NC(=O)c1cc2cc3ccc(OC)cc3nc2s1 (centres undefined),-132,10,-5,-182,-18,51*
COCCN(C(=O)c1cc(-c2ccco2)nc2ccccc12)c1c(N)n(Cc2ccccc2)c(=O)[nH]c1=O,7,22,-29,19,14,19
COc1ccccc1NCC(O)Cn1c2ccccc2c2ccccc21 (centres undefined),36,-6,7,-4,1,28
CSc1nc(N)nc(SCC(=O)Nc2ccc(Cl)cc2)c1C#N,-96,-17,0,-145,26,14
COc1cc(OC)c(-c2c3cc(O)c(=O)cc-3oc3cc(O)c(O)cc23)cc1OC,34,-11,-7,22,8,62*
Cc1ccccc1NC(=O)CSc1nnc(-c2ccccc2)n1-c1ccccc1,9,1,-5,16,56*,-10
Cc1ccc(NC(NC(=O)Cc2ccccc2)C(Cl)(Cl)Cl)cc1 (centres undefined),24,-7,10,21,-2,13
Cc1cccnc1CCNC(=O)c1ccc(OC2CCN(Cc3ccccn3)CC2)cc1,72*,-1,-36,19,50,55*
O=C(CN1c2cccc3cccc(c23)S1(=O)=O)Nc1ccc(F)c(F)c1F,24,1,-14,11,-6,-14
O=C(NNC(=S)NC1CCCCC1)c1sc2ccccc2c1Cl,-140,-2,28,-101,76*,10
CC1CCCCN1S(=O)(=O)c1ccc(C(=O)Nc2ccccc2-c2nc3ccccc3[nH]2)cc1 (centres undefined),43,-4,22,10,26,53*
CN1C2CCC1/C(=C\c1ccccc1F)C(=O)/C2=C/c1ccccc1F,4,3,-14,40,20,83*
COc1ccc(NC(=O)C2CCCN2S(=O)(=O)c2ccc(Cl)cc2)cc1 (centres undefined),8,7,-13,10,-4,77*
CC(C)(C)c1ccc(OCC(=O)NNC(=O)C2CCCO2)cc1 (centres undefined),-8,7,-3,4,17,2
N#Cc1c2ccc(OCC(=O)NCc3ccco3)cc2n2ccccc12,21,-9,-7,9,7,12
O=C(Nc1sc2c(c1C(=O)O)CCCCC2)c1cccs1,-195,3,-6,-219,36,53*
COc1cc(/C=C/C(=O)OCC(=O)NC2CCCCCCC2)ccc1O,-21,2,12,3,-12,-18
CCC(C)n1c(NC(=O)c2ccccc2)c(C#N)c2nc3ccccc3nc21 (centres undefined),29,11,0,17,58*,42
Cc1ccc(S(=O)(=O)N(C)Cc2ccc(C(=O)N/N=C/c3ccc(OC(F)F)cc3OC(F)F)cc2)cc1,27,10,-2,16,36,60*
CCOC(=O)C1(C(=O)OCC)NC(=O)CC1CC(C)C (centres undefined),11,14,12,8,0,-24
O=[N+]([O-])c1cccc(-c2csc(N/N=C/c3cccc(O)c3)n2)c1,102*,11,40,-275,51*,58*
C=CCNc1nc(NCCOc2ccccc2Cl)c2sc(-c3ccccc3)cc2n1,-17,6,-2,-61,-12,28
Clc1ccc(OCc2nc(-c3ccccn3)no2)c(Br)c1,-161,-32,-25,-56,24,67*
